Inconclusive results are not listed. The source made the active and inactive calls. Unless noted, calls come from the whole dose curve; as a rule, active = well fitted curve in the direction sought with a large enough effect; inconclusive = small, poorly fitted or top-dose-only effect, or another doubt; inactive = no such curve, though single readings can be large; an effect the other way counts as inactive or inconclusive.
Experiments:
[1] = biological target: Lysosomal acid glucosylceramidase (Homo sapiens) (UniProt P04062); assay: Glucocerebrosidase-p2 (AID 348; in the data active = potency below about 10 µM; note: potency is the fitted concentration of half-maximal effect); settings: purified GBA, blue fluorogenic substrate, 40 min
Outline: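 Normal human glucocerebrosidase (0.2 nM) with blue fluorogenic substrate (80 uM final) in citrate/phosphate pH 5.9 with 10mM sodium taurocholate, 0.01% tween-20; 40 min RT, NaOH/glycine stop; fluorescence Ex 365/Em 440; AC50 from a titration from 0.6 nM upwards.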

[2] = AP1 Signaling Pathway (AID 357; active = well fitted curve in either direction with a large enough effect, not every such curve was filed as active;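 note: ME-180 reporter cells stimulated with EGF at its EC50 level; % is set by controls: 0 for no effect and ±100 for the full control effect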); settings: ME-180 AP-1-bla reporter, EGF-induced, beta-lactamase ratio, 5 h; at 7.69 µM (top of the series) unless noted
Outline: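 In this screen, ME-180 cells in Opti-MEM with 0.5% dialyzed FBS received EC50 EGF and compound titrations for 5 h. AP-1 reporter beta-lactamase was detected via CCF4 ratio, giving AC50 for positive and negative modulators.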

[3] = biological target: Cytochrome P450 1A2 (Homo sapiens) (UniProt P05177); assay: p450-cyp1a2 (AID 410; calls by dose curve; note: potency is the fitted concentration of half-maximal effect;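 for activity change, negative = inhibition: -100% = full effect of reference inhibitor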); settings: recombinant CYP1A2, luciferin-ME demethylation, luminescence; series mostly up to 57 µM
Outline: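 20nM CYP1A2, 100uM Luciferin-ME (=Km), 100mM KPO4; cpd 10 min RT; +NADPH regen, 60 min RT; stop/detect 20 min; luminescence. Normalized to furafylline 57 uM = full inhibition.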

[4] = NFAT Signaling Pathway (AID 444; active = well fitted curve in either direction with a large enough effect, not every such curve was filed as active;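 note: carbachol stimulus at about its EC50 of 1 µM final; % is set by controls: 0 for no effect and ±100 for the full control effect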); settings: Jurkat NFAT-bla M1, carbachol, beta-lactamase ratio, 5 h; at 7.69 µM (top of the series) unless noted
Outline: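 Read-out: CCF4 FRET ratio (460 nm/530 nm) after 1 h RT dye loading, used for %activity and AC50 from titration series. Cells: Jurkat NFAT-β-lactamase/M1 line, treated with compound plus 1 uM carbachol for 5 h, 37 °C.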

[5] = Stat Signaling Pathway (AID 446; active = well fitted curve in either direction with a large enough effect, not every such curve was filed as active;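 note: ME-180 cervical cancer cells given 40 pM IL-6 alongside compound; SIE-controlled beta-lactamase reporter measured as 460/530 nm FRET emission ratio; % is set by controls: 0 for no effect and ±100 for the full control effect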); settings: ME-180 (cervical carcinoma) SIE beta-lactamase reporter, IL-6 stimulated, 5 h; at 7.69 µM (top of the series) unless noted
Outline: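 Emission at 460 and 530 nm (excitation 405 nm) reports SIE-controlled beta-lactamase in ME-180 cells. Cells received compound with 40 pM IL-6 for 5 hrs at 37 C; data scaled between 300 pM IL-6 and 125 nM JAK-inhibitor controls.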

[6] = biological target: Glucocorticoid receptor (Homo sapiens) (UniProt P04150); assay: GR-GFP Redistribution (AID 450;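 active = compounds whose dose series gives a full or clear partial fitted curve of increased nuclear translocation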; note: potency is the fitted concentration of half-maximal effect); settings: U2OS GR-GFP nuclear translocation, laser cytometry, 2 h
[7] = biological target: Glucocorticoid receptor (Homo sapiens) (UniProt P04150); assay: GR-EFC Redistribution (AID 451; calls by dose curve; note: potency is the fitted concentration of half-maximal effect); settings: CHO-K1 GR-EFC translocation, beta-gal luminescence, 2 h
Outline: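 Translocation of GR-ED fusion to nuclear EA restores b-gal, read by luminescence after 1 h room-temperature detection. Engineered CHO-K1 biosensor cells, 1,000/well, exposed 2 h at 37 C to titrations up to 46 uM final.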

[8] = biological target: Mitogen-activated protein kinase 10 (Mus musculus) (UniProt Q61831); assay: JNK3 AlphaScreen Assay (AID 530; active = well fitted curve in either direction with a large enough effect, not every such curve was filed as active;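 note: kinase came from lysate of stimulated human HepG2 cells; signal reports phosphorylation of biotinylated GST-cJun 1-79 at Ser73 with 10 µM ATP; % is set by controls: 0 for no effect and ±100 for the full control effect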); settings: JNK3 lysate, c-Jun phosphorylation; series mostly up to 57.1 µM
Outline: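 Kinase buffer: 20 mM Tris-HCl pH 7.6, 10 mM MgCl2, 1 mM DTT, 0.1 mM Na3VO4, 0.01% Tween-20; ATP 10 uM. Substrate biotin-GST-cJun(1-79), enzyme from activated HepG2 lysates. Detection by Ser73 phospho-antibody AlphaScreen.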

[9] = biological target: 3',5'-cyclic-AMP phosphodiesterase 4B (Homo sapiens) (UniProt Q07343); assay: qHTS Assay for Inhibitors of PDE-IV (AID 607; active = well fitted activation curve with a large enough effect in the main read-out, with a control signal flat, not every such curve was filed as active; note: % of control where 0% means no effect); settings: HEK293 ACTOne CNG channel cells, membrane potential fluorescence; series mostly up to 22.9 µM
Outline: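 The readout is membrane depolarisation from a cAMP-sensing CNG channel, detected with a potential dye at ex 535/em 590. Cells were HEK293-derived (endogenous PDE-IV) at 1000 cells/well, titrated up to 22.9 uM final.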

[10] = biological target: Dual specificity protein kinase CLK4 (Homo sapiens) (UniProt Q9HAZ1); assay: qHTS Assay for Inhibitors of CDC-like Kinase 4 (ADP-Glo Assay) (AID 1771); settings: recombinant CLK4, ADP-Glo luminescence; series mostly up to 80 µM; note: nearly all actives have a fitted effect of over 70% in size; note: potency is the fitted concentration of half-maximal effect
Outline: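 25 nM Clk4, 100 uM RS peptide, 1 uM ATP (final); 2 mM MgCl2, 0.5 mM EGTA, 2.5 mM DTT, 0.01% Triton X-100; 1 hr RT. ADP-Glo readout: ATP depletion 45 min, conversion/luciferase 30 min, luminescence.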

[11] = biological target: Dual specificity protein kinase CLK4 (Homo sapiens) (UniProt Q9HAZ1); assay: qHTS Assay for Inhibitors of CDC-like Kinase 4 (ADP-FP Assay) (AID 1795); settings: Transcreener ADP fluorescence polarization; series mostly up to 50 µM; note: nearly all actives have a fitted effect of over 60% in size; note: potency is the fitted concentration of half-maximal effect
Outline: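 Clk4 6.25 nM; RS peptide 100 uM; ATP 1 uM; 25 mM Tris pH 7.5, 10 mM MgCl2; 1 h reaction. ADP detected via antibody/orange tracer FP displacement; TG003 positive control.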

[12] = biological target: Ubiquitin carboxyl-terminal hydrolase 1 (Homo sapiens) (UniProt O94782); assay: Inhibitors of USP1/UAF1: Pilot qHTS (AID 504865); settings: purified USP1/UAF1, Ub-rhodamine cleavage fluorescence; series mostly up to 54.9 µM; note: nearly all actives have a fitted effect of over 35% in size; note: potency is the fitted concentration of half-maximal effect
Outline: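 In 50mM HEPES pH 7.8 containing 0.5mM EDTA, 1mM TCEP, 0.1 mg/ml BSA and 0.01% Tween-20, 1nM USP1/UAF1 is exposed to compound for 15 min, then Ub-Rho (150nM final) is added and fluorescence is read over time.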

[13] = Primary qHTS for small molecule stabilizers of the endoplasmic reticulum resident proteome: Secreted ER Calcium Modulated Protein (SERCaMP) assay (AID 1508630); settings: SH-SY5Y GLuc-SERCaMP (Gaussia luciferase released on ER calcium loss) secretion, thapsigargin, luminescence; series mostly up to 38.4 µM; note: % is set by controls: 0 for no effect and ±100 for the full control effect
Outline: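 The SH-SY5Y reporter protocol was run at 3 concentrations up to 38.3 uM (primary) or 11 concentrations (follow-up): 16 h compound, 100 nM thapsigargin for 4 h, then extracellular luciferase luminescence.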

[14] = biological target: Cytochrome P450 3A4 (Homo sapiens) (UniProt P08684); assay: qHTS Assay for Inhibitors and Substrates of Cytochrome P450 3A4 (AID 884); settings: recombinant CYP3A4, Luciferin-PPXE luminescence; series mostly up to 57.1 µM; note: potency is the fitted concentration of half-maximal effect; nearly all actives have a fitted effect of over 50% in size
Outline: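 Luminescent readout of luciferin produced by CYP3A4 (20 nM) dealkylation of Luciferin-PPXE, 25 uM (its KM). NADPH-driven reaction ran 60 min at RT after 10 min compound preincubation; data scaled to 57 uM ketoconazole as 100% inhibition.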

[15] = biological target: Cytochrome P450 3A4 (Homo sapiens) (UniProt P08684); assay: qHTS Assay for Activators of Cytochrome P450 3A4 (AID 885); settings: recombinant CYP3A4, Luciferin-PPXE luminescence, 60 min; series mostly up to 57.1 µM; note: nearly all actives have a fitted effect of over 65% in size
Outline: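 Activators are scored by enhanced luminescence from CYP3A4 conversion of luciferin-PPXE (25uM, equal to KM) to luciferin, after 60 min at RT with an NADPH-regenerating system.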

[16] = biological target: Cytochrome P450 2C19 (Homo sapiens) (UniProt P33261); assay: qHTS Assay for Inhibitors and Substrates of Cytochrome P450 2C19 (AID 899); settings: recombinant CYP2C19, luciferin-H EGE luminescence; series mostly up to 57.1 µM; note: nearly all actives have a fitted effect of over 60% in size; note: potency is the fitted concentration of half-maximal effect
Outline: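 Reactions contain 5nM enzyme, 10uM Luciferin-H EGE (KM) and 50mM KPO4; compound preincubates 10 min at 37C, NADPH regeneration starts turnover for 60 min. Luminescence after detection reagent gives activity.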

[17] = biological target: Dual specificity protein kinase CLK4 (Homo sapiens) (UniProt Q9HAZ1); assay: qHTS Assay for Inhibitors of CDC-like Kinase 4 (Kinase-Glo Assay) (AID 1770); settings: recombinant Clk4, Kinase-Glo ATP depletion luminescence; series mostly up to 66.7 µM; note: % is set by controls: 0 for no effect and ±100 for the full control effect; nearly all actives have a fitted effect of over 65% in size
Outline: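 Substrate mix (RS peptide 100 uM, ATP 1 uM) dispensed, compound pinned in, then Clk4 added to 25 nM final. Incubated 4.5 h at RT; Kinase-Glo reagent added, luminescence read after 5 min.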

Sequence of Lysosomal acid glucosylceramidase (Homo sapiens) (P04062 whole entry, looked up): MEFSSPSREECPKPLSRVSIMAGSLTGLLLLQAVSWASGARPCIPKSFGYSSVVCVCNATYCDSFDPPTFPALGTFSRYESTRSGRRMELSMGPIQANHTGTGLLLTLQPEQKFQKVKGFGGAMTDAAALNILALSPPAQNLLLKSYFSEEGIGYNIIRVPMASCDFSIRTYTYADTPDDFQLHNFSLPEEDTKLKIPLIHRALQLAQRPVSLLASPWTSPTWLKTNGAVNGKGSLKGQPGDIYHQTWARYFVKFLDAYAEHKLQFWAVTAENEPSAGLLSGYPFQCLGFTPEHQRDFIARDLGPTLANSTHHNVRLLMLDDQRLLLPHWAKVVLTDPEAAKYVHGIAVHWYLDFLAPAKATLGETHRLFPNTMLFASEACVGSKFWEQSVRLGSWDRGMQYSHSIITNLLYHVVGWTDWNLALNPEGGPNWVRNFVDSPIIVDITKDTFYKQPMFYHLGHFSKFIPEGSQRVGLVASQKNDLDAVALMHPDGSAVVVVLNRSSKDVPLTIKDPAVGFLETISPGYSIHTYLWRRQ
Sequence of 3',5'-cyclic-AMP phosphodiesterase 4B (Homo sapiens) (Q07343 whole entry, looked up): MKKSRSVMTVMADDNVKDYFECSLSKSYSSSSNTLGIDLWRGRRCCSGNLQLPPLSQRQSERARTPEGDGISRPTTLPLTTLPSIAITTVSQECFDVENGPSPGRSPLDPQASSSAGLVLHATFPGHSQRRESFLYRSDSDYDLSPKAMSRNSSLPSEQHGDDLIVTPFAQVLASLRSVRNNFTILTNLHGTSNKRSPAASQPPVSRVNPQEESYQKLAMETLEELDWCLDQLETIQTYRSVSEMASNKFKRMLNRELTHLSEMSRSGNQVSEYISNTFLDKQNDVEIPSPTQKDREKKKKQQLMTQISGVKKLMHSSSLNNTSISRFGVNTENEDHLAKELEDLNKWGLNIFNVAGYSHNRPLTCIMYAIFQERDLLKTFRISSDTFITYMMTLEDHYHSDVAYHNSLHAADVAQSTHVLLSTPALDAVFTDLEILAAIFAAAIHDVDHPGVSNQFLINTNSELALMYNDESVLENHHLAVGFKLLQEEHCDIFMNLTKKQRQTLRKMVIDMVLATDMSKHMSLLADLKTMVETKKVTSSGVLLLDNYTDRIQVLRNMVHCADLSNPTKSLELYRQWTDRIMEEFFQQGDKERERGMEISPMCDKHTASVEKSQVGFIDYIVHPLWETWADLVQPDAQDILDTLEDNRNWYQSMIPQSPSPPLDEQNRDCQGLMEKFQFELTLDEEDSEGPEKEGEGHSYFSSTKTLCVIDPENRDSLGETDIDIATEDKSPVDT
Sequence of Dual specificity protein kinase CLK4 (Homo sapiens) (Q9HAZ1 whole entry, looked up): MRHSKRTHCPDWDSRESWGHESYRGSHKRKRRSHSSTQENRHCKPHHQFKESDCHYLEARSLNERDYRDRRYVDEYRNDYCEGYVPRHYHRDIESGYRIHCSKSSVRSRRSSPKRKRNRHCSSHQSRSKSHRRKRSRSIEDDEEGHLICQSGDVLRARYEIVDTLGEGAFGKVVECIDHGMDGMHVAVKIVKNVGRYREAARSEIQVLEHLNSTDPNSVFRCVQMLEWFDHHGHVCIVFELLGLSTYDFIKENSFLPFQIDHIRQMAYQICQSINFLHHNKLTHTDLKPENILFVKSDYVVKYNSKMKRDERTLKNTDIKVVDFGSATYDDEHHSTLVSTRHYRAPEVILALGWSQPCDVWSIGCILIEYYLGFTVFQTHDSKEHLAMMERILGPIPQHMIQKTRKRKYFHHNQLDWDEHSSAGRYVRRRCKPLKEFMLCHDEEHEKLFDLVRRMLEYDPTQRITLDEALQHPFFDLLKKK
Sequence of Glucocorticoid receptor (Homo sapiens) (P04150 whole entry, looked up, the tested form may be a part): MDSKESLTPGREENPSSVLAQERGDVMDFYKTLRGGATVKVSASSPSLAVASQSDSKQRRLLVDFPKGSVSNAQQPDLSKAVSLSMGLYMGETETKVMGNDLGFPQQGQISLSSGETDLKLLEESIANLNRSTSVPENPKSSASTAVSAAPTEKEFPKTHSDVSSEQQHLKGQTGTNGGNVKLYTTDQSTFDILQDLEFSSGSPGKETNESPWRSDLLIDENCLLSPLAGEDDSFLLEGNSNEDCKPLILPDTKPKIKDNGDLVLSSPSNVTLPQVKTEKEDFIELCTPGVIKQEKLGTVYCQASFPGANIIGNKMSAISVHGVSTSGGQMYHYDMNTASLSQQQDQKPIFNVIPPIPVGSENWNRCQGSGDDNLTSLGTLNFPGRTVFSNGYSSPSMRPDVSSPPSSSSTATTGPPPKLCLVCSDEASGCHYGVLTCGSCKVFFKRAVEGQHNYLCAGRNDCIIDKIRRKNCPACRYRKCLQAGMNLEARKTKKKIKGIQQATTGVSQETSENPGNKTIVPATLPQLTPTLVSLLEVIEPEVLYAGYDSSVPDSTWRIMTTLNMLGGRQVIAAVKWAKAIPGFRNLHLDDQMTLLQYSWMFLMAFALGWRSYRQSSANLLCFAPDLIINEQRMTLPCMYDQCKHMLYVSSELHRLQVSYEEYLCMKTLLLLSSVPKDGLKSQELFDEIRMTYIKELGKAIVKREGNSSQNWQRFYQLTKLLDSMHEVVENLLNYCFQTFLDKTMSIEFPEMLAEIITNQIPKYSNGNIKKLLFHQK
Sequence of Cytochrome P450 1A2 (Homo sapiens) (P05177 whole entry, looked up): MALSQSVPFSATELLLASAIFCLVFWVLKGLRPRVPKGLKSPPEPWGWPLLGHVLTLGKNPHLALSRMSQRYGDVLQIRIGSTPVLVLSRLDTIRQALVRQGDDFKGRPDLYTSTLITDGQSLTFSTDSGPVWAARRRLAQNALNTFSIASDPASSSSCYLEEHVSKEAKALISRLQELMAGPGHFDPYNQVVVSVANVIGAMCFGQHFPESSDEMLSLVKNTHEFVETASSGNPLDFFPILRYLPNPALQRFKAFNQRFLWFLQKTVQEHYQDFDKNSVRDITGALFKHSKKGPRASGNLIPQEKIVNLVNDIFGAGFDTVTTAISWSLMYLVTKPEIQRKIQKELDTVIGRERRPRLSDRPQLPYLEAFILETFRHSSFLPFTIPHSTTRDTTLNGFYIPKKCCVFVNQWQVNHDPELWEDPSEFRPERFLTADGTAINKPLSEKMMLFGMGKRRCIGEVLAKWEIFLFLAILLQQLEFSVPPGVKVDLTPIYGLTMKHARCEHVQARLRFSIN
Sequence of Ubiquitin carboxyl-terminal hydrolase 1 (Homo sapiens) (O94782 whole entry, looked up): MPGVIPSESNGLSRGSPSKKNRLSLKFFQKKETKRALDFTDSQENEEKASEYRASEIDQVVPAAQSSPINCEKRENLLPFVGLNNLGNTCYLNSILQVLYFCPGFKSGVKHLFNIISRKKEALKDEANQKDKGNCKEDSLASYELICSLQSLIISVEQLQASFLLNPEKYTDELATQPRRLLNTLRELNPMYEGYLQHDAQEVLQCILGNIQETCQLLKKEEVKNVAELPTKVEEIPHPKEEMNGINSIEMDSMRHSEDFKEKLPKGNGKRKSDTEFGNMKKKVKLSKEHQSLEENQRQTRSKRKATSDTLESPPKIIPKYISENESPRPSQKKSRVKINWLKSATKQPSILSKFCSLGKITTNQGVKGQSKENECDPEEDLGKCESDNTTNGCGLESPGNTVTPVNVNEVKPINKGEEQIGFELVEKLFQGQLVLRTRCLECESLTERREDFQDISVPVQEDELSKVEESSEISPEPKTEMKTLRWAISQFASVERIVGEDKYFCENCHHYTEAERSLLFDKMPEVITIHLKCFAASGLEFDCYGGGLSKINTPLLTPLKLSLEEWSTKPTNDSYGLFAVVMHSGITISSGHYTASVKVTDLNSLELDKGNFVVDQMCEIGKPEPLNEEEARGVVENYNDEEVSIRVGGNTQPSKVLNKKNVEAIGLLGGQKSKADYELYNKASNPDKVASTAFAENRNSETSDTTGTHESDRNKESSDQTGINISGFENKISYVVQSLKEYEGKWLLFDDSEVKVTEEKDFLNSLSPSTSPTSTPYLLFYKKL
Sequence of Cytochrome P450 3A4 (Homo sapiens) (P08684 whole entry, looked up): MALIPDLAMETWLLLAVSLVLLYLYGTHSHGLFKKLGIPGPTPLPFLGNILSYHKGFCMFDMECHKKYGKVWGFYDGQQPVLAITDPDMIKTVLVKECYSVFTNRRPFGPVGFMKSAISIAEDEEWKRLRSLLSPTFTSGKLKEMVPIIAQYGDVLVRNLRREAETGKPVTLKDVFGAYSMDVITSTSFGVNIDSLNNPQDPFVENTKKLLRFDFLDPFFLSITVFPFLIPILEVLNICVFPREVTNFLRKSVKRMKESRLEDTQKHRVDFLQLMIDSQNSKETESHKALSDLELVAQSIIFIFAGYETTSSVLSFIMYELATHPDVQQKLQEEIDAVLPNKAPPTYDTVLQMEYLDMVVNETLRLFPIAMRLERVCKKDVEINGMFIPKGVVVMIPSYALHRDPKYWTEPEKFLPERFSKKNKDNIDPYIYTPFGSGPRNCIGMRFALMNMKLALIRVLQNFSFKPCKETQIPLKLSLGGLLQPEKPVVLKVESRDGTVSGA
Sequence of Cytochrome P450 2C19 (Homo sapiens) (P33261 whole entry, looked up): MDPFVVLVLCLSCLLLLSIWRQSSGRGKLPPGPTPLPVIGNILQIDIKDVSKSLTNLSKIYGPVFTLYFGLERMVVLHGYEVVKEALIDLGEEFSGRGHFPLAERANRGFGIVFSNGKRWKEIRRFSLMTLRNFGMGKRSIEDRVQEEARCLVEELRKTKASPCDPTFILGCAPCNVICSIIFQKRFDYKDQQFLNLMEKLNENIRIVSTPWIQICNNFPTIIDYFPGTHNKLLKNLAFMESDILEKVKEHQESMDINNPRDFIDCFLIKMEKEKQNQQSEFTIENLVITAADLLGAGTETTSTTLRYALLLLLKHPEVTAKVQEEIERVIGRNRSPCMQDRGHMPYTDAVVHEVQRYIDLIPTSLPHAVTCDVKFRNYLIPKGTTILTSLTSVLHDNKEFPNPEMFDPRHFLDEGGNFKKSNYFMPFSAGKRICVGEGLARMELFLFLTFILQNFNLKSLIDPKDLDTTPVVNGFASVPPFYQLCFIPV

COc1ccc(-n2c(=O)c(-c3ccc(F)cc3)nc3cncnc32)cc1
inactive: Potency [1] > 11.4 µM | activity change, negative = inhibition [2] 7.36% | Potency [3] | activity change, negative = inhibition [4] -20% | activity, negative = inhibition [5] 6.09% | Potency [6] > 9.22 µM | Potency [7] > 46 µM | Potency [8] | Potency [9] | Potency [10] | Potency [11] | Potency [12] | outcome [13]

COc1ncc2nc(-c3cn(C)c4ccccc34)c(=O)n(CCC#N)c2n1
inactive: Potency [1] > 11.4 µM | activity change, negative = inhibition [2] -17.8% | activity change, negative = inhibition [4] -2.23% | Potency [6] > 9.22 µM | Potency [7] > 46 µM | Potency [8] | Potency [9] | Potency [15] | Potency [10] | Potency [11] | Potency [12] | outcome [13]
active: Potency [3] 5.01 µM | Potency [14] 6.31 µM

Fc1ccc(Nc2ccnc(-c3ccc4c(c3)OCO4)n2)cc1
inactive: Potency [1] > 11.4 µM | activity change, negative = inhibition [2] 8.72% | activity change, negative = inhibition [4] -0.562% | activity, negative = inhibition [5] -6.41% | Potency [6] > 46 µM | Potency [7] > 46 µM | Potency [8] | Potency [15] | Potency [11] | outcome [13]
active: Potency [3] 0.631 µM | Potency [14] 2 µM | Potency [16] 2 µM | Potency [10] 31.6 µM

COc1ncc2nc(-c3cn(C)c4ccccc34)c(=O)n(C)c2n1
active: Potency [3] 1 µM | Potency [14] 5.01 µM
inactive: Potency [1] > 11.4 µM | activity change, negative = inhibition [2] 4.21% | activity change, negative = inhibition [4] 11.4% | activity, negative = inhibition [5] 7.15% | Potency [6] > 9.22 µM | Potency [7] > 46 µM | Potency [8] | Potency [9] | Potency [15] | Potency [16] | Potency [10] | Potency [11] | outcome [13]

COc1ccc(-c2nc3cnc(N(C)C)nc3n(Cc3ccc(F)cc3)c2=O)cc1
active: activity change, negative = inhibition [4] 102% [activator] | activity, negative = inhibition [5] 126% [activator]
inactive: Potency [1] > 11.4 µM | Potency [6] > 9.22 µM | Potency [7] > 46 µM | Potency [8] | Potency [9] | Potency [17] | Potency [12] | outcome [13]

COc1ccc2[nH]cc(CCNc3cc(-c4ccccc4Cl)ncn3)c2c1
inactive: Potency [1] > 11.4 µM | activity change, negative = inhibition [2] 0.747% | activity change, negative = inhibition [4] 9.26% | activity, negative = inhibition [5] -11.7% | Potency [6] > 46 µM | Potency [7] > 46 µM | Potency [8] | Potency [9] | outcome [13]
active: Potency [10] 12.6 µM | Potency [11] 12.6 µM | Potency [12] 20 µM

From PubChem BioAssay (NCATS)
